The values below come from PubChem BioAssay (NCI).

Structures are written as SMILES. “And” between values parts separate entries of the source, which are not always exact repeats. Identical values can stand only once. Compounds without any hit were thinned out: in the full panel of roughly 83,000, 20% have a hit.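 In brief: 96-well plates, 48 h treatment, single concentration, percent growth endpoint.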 The source made the active and inactive calls.

In the experiment the test system is HCT-15 colon. Put plainly: NCI-60 one-dose screen, 48 h (100 = growth as untreated, 0 = no growth, -100 = all killed). The settings on record: 10 µM unless noted. Here is the method:
Growth inhibition of the HCT-15 human tumor cell line is measured as a screen for anti-cancer activity. Cells are grown in 96 well plates and exposed to the test compound for 48 hours. Compounds are tested at a single concentration, which is 10^-5 M for most compounds. The reported endpoint is percent growth (GI% or GIPRCNT), where numbers from 0 - 100% represent growth inhibition, and numbers from -100% - 0 represent cell death. For example, a value of 40 represents 60% growth inhibition. A value of 0 means no net growth occurred over the course of the experiment. A value of -40 indicates 40% of cells at the beginning of the experiment died by the end of the experiment. A value of -100 means all cells are dead at the end of the experiment.
NCI-60 Human Tumor Cell Lines Screen was performed using the standard one-dose NCI protocol, which is described in more detail at https://dtp.cancer.gov/discovery_development/nci-60/default.htm.
Compounds with GIPRCNT values below 10 were considered active. Activity score was based on GIPRCNT using the following formula: […]
Score is 0 for GIPRCNT values of 100 or above, 50 for GIPRCNT values of 0, and 100 for GIPRCNT values of -100.
With `O=C=Nc1ccc(Br)cc1`, the growth was 96.5% (inactive).

`O=S(=O)(c1ccc(O)cc1)c1ccccc1O`: the growth is 108% (inactive).

Consider `COc1ccc(C(C#N)C(C)=O)cc1` (stereo not given), for which the growth was 95% (inactive).

As to `COC(=O)[C@@H](C)C[C@H](Cc1ccccc1)NC(=O)c1cccc([C@@H](C[C@H](C(C)C)N(C)C(=O)[C@@H](NC(=O)[C@H]2CCCCN2C)C2CC2)OC(C)=O)n1`, the growth was 8.07% (active).

Regarding `COC(=O)CCP(CCC(=O)OC)c1ccccc1`, the growth was 106% (inactive).

Regarding `Cc1c2ccncc2c(C)c2c1[nH]c1ccccc12`, the growth is -40.3% (active).

Regarding `CCCC1CCCCC12C(=O)NC(=O)NC2=O` (stereo not given), the growth is 94.3% (inactive) and 106% (inactive).

On to `CC[C@H](C)[C@H](NC(=O)[C@H]1CCCCN1C)C(=O)N(C)[C@H](C[C@@H](OC(C)=O)c1cccc(C(=O)N[C@@H](Cc2ccccc2)C[C@H](C)C(=O)OC)n1)C(C)C`, for which the growth is 8.45% (active).

With `C[C@]12CCc3sc(Nc4ccc(OC(F)(F)F)cc4)nc3C1=CC[C@@H]1[C@@H]2CC[C@]2(C)C(=O)CC[C@@H]12`, the growth is 38.3% (inactive).

For the molecule `COc1ccc(CN)cc1OC`, the growth was 103% (inactive) and 100% (inactive).

With `CCCCOC(N)=O`, the growth is 101% (inactive).

With `C=CC[PH+](c1ccccc1)c1ccccc1.C=CC[PH+](c1ccccc1)c1ccccc1.[Pt+2].[S-]c1nc2ccccc2[nH]1.[S-]c1nc2ccccc2[nH]1`, the growth is 70% (inactive).

Consider `CCCn1cc2c3c(cccc31)[C@H]1C[C@@H](C)CN(C)[C@@H]1C2`, for which the growth was 84.1% (inactive).

`CN1CCc2cc3c(cc2C1O)OCO3` (stereo not given): the growth was 98.9% (inactive) and 94% (inactive).

For `[N-]=[N+]=CC(=O)CCC(=O)C=[N+]=[N-]`, the growth is 111% (inactive).

Turning to `CCCCn1c(=O)c(C(=O)NCc2ccccc2Cl)c(O)c2ccccc21`, the growth was 48.6% (inactive).

On to `N#CCN(CC#N)[N+](=O)[O-]`, for which the growth is 108% (inactive).

For `CN(C)C(=S)SSC(=S)N(C)C`, the growth is 93.9% (inactive) and 113% (inactive).

On to `N[C@@H](CCC(=O)CCl)C(=O)O`, for which the growth is 93.7% [20 µM] (inactive).

In the case of `CC(C)CCC1C(=O)NC(=O)NC1=O`, the growth was 101% (inactive).

As for `CC1(C)CN=C(NN=C(/C=C/c2ccc(C(F)(F)F)cc2)/C=C/c2ccc(C(F)(F)F)cc2)NC1`, the growth was -72% (active).

Regarding `O=NN(c1ccccc1)c1ccccc1`, the growth was 103% (inactive).

For `CCCCCCCCCCCCCCCCCC1OCC(COC(=O)O[C@@H](C(=O)O[C@H]2C[C@@]3(O)[C@@H](OC(=O)c4ccccc4)[C@@H]4[C@]5(OC(C)=O)CO[C@@H]5C[C@H](O)[C@@]4(C)C(=O)[C@H](OC(C)=O)C(=C2C)C3(C)C)[C@@H](NC(=O)c2ccccc2)c2ccccc2)O1` (stereo not given in full), the growth is 99.4% (inactive).

For `Oc1ccccc1C=NCCN=Cc1ccccc1O`, the growth was 104% (inactive).

As for `CCCCCCCCCCCCCCCC[N+](C)(C)C`, the growth was -37.7% (active) and 23.9% (inactive).

`COc1c(O)cc2c(c1OC)-c1ccc(SC)c(=O)cc1C(NC(C)=O)CC2` (stereo not given): the growth was -40.6% (active).

`O=S1(=O)OCCO1`: the growth is 99% (inactive).

`Oc1ccccc1C=NCCN=Cc1ccccc1O.[Fe]`: the growth is 101% (inactive).

As to `CC[C@H](C)[C@H](NC(=O)[C@H]1CCCCN1C)C(=O)N(C)[C@H](C(=O)NC12CC(C(=O)N[C@@H](Cc3ccccc3)C[C@H](C)C(=O)OC)(C1)C2)C(C)C`, the growth was 101% (inactive).

Consider `C[N+]1(C)CCCC1c1cccnc1` (stereo not given), for which the growth was 104% (inactive).

Turning to `CCOP(=O)(OCC)C(=O)N(CC)CC`, the growth is 98.4% (inactive).

For the molecule `N#CC(C#N)=Cc1cccc(F)c1`, the growth is 105% (inactive).

`CNC(=O)CCl`: the growth is 101% (inactive).

Consider `Nc1cccnc1`, for which the growth is 111% (inactive).

As to `O=[N+]([O-])c1ccc(OCc2ccc(S(=O)(=O)F)c(Cl)c2)c(Cl)c1`, the growth was 84.6% (inactive).

As to `COC12CC3C4=CCOC5CC(=O)N6c7ccccc7C1(CCN2C4)C6C53` (stereo not given), the growth was 103% (inactive).

For the molecule `Cc1cc(NC(=O)NCCCOc2ccc(N3C(N)=NC(N)=NC3(C)C)cc2Cl)ccc1S(=O)(=O)F`, the growth is 90.2% (inactive).

In the case of `N#CCCc1ccccc1`, the growth is 98.3% (inactive).

With `CCOC(=O)c1ccccc1C(=O)OCC`, the growth is 93.8% (inactive).

Take `C[C@]12CC[C@H]3[C@@H](CC=C4c5nc(N)sc5CC[C@@]43C)[C@@H]1CC[C@@H]2O`: the growth was 98.4% (inactive).
